# Screening results from PubChem BioAssay.
# Only some compounds are listed: those with a hit (about 3.6% of all), similar ones and a draw of the others.
# PMP22 txn prim: Cell-based coincidence reporter assay to measure PMP22 gene transcription in S16 Pmp22-F2sN cells - Primary screen; AID 1508649, 2021; S16 Pmp22-F2sN Schwann cells, FLuc/NLuc coincidence luminescence, 24 h; Potency, µM (titrated, usually from 57.5 µM), without a hit: at the highest dose activity change, negative = inhibition, usual class: inhibitors; 43,000 compounds, 2% hits; active means clear falling dose curves in both reporters; inconclusive means both reporters move, but less clearly or upward; inactive means either reporter flat; the % is the NLuc reporter signal; further: on the % scale 0 is the no-effect control and ±100 the full control effect
#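 Reporter cells (S16 Pmp22-F2sN, 500–1,000 per well) exposed to compounds for 24 h, 37C, 5% CO2; lysis with FLuc read after 10 min, then Stop&Glo and NLuc read after 10 min.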
# HTT-AS promoter: Primary qHTS for Identification of Small Molecule Activators of Huntingtin-Antisense Promoter Activity | HEK293 HTT-AS promoter firefly luciferase reporter, 24 h; response scale: percent change from vehicle, -100% = no light | Potency, µM (highest dose often 57.5 µM), without a hit: at the highest dose activity change, positive = activation, most hits filed as activators | 48,000 compounds, 0.24% hits | AID 1508624, 2021; further: nearly all actives have a fitted effect of over 55% in size
#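 Quantitative HTS used concentration series of up to 57.5 uM final on HEK293 luciferase reporter cells, 24 h at 37 degrees C. Readout was Dual-Glo firefly luminescence.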
# pS6 MEF inh: Acumen qHTS Assay for Inhibitors of the mTORC1 Signaling Pathway in MEF (Tsc2-/-, p53-/-) Cells: Sytravon | AID 493208, 2011 | Tsc2-/- p53-/- MEF, phospho-rpS6 immunofluorescence/PI, 24 h | 44,000 compounds, 0.78% hits | Potency, µM (top dose mostly 38.3 µM), for the others: at the highest dose activity change, negative = inhibition, usual class: inhibitors;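 further: plate controls were DMSO for no effect and rapamycin for full effect; nearly all actives have a fitted effect of over 50% in size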
#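 Compounds act on Tsc2-/-, p53-/- fibroblasts carrying an empty vector for 24 h before fixation and dual staining for phospho-S6 and DNA (propidium iodide). Values are percentages of cells above a rapamycin-defined pS6/PI threshold.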
# HTT prom inh: Primary qHTS for Identification of Small Molecule Inhibitors of Huntingtin Promoter Activity. Potency, µM (titrated, usually from 57.5 µM), for inactives: at the top dose activity change, negative = inhibition, usual class: inhibitors. 48,000 compounds, 0.93% hits. AID 1508623, 2021. HEK293 HTT promoter firefly luciferase reporter, 24 h; further: nearly all actives have a fitted effect of over 50% in size
#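 HEK293 cells carrying firefly luciferase reporters were seeded at 2,500 per well in Opti-MEM and cultured for 24 h. They were then treated with compounds at up to 57.5 uM final for 24 h at 37 degrees C before Dual-Glo luminescence readout.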
# SKOV3 invasion: Primary qHTS assay for Inhibitors of ovarian cancer metastasis using an organotypic tumor microenvironment (TME) model; Potency, µM (doses to about 45.8 µM), for the others: at the top dose activity change, negative = inhibition, hits mostly inhibitors; SKOV3ip1-GFP adhesion/invasion on 3D omental model, fluorescence; 46,000 compounds, 0.1% hits;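 further: plate controls were DMSO wells for no effect and tomatine positive control wells for full effect; nearly all actives have a fitted effect of over 65% in size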
#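 Primary human omental fibroblast/mesothelial 3D culture pre-formed 48 h. SKOV3ip1-GFP cells added with compounds (0.36-46 umol/L), incubated 2 h RT/16 h 37 C, fixed; GFP cells quantified at 488/509 nm.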
# S16 viability: Cell viability qHTS assay in S16 Pmp22-F2sN cells. S16 Pmp22-F2sN Schwann cells (luciferase reporters placed in the Pmp22 gene) viability, CellTiter-Glo, 24 h. Potency, µM (top dose mostly 57.5 µM), for the others: at the highest dose activity change, negative = cytotoxicity, hits mostly cytotoxic. 43,000 compounds, 0.48% hits. AID 1508642, 2021; further: on the % scale 0 is the no-effect control and ±100 the full control effect; nearly all actives have a fitted effect of over 65% in size
#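 Rat S16 Schwann reporter line, 24 h treatment with library compounds delivered at 23 nL per well. Cell viability by CellTiter-Glo luminescence.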
# Numbers without * were called inactive; i = inactive; ? = inconclusive; . = no result shown; ! = not confirmed by another sample; [ ] = dose if it differs, or a comment. Unless noted, the call rests on the fitted dose curve; in most records, active means well fitted curve in the direction sought with a large enough effect; inconclusive means small, poorly fitted or top-dose-only effect, or another doubt; inactive means no such curve, though single readings can be large; an effect the other way counts as inactive or inconclusive. Potency means the concentration at half of the fitted maximal effect.
SMILES,PMP22 txn prim,HTT-AS promoter,pS6 MEF inh,HTT prom inh,SKOV3 invasion,S16 viability
CCOc1ccn(-c2ccc(F)cc2)c(=O)c1C(=O)Nc1ccc(Oc2ccnc(N)c2Cl)c(F)c1,.,-16%,.,-9%,7%,.
CC(=O)N1CCCc2cc(S(=O)(=O)N3CCCC(C(=O)N4CCN(c5ccccc5)CC4)C3)ccc21 (centres undefined),?,-24%,-18%,11µM*,4%,?
O=C1C2=C(Nc3ccccc3SC2c2c(F)cccc2Cl)c2ccccc21 (centres undefined),?,0%,-8%,-21%,?,?
Cc1ccc(CN2C(=O)C(=O)c3cc(Br)cc(C)c32)cc1,?,-33%,?,?,13µM*,?
Cc1cc(C)cc(Oc2nc3c(C)cccn3c(=O)c2/C=C(\C#N)c2nc3ccccc3[nH]2)c1,?,-4%,-18%,-3%[11.5 µM],-1%,0%
c1ccc(-c2cc3ncc4c(n3n2)-c2ccccc2OC4)cc1,?,1.6µM*,1%,67%,i,-2%
N#CNC(=NCCCCCCOc1ccc(Cl)cc1)Nc1ccncc1,.,-44%,.,?,-9%,.
Cc1ccc(C(=O)Nc2cccc(C(F)(F)F)c2)cc1-c1ccc2nc(NCCN3CCOCC3)ncc2c1,.,-21%,.,?,?,.
CCCCN(CC)C(=O)CSc1nc2n[nH]c(C)c2c(=N)n1-c1cccc(Cl)c1,13µM*,-47%,-3%,?,-9%,?
COc1cc2c(Oc3ccc(-c4cnc(Nc5ccc(F)cc5)n(C)c4=O)cc3F)ccnc2cc1OCCCN1CCOCC1,.,-36%,.,?,?,.
CC(C)n1cnc2c(NCCc3ccc(O)cc3)nc(-c3csc4ccccc34)nc21,.,-67%,.,?,-72%,.
Cc1ccc(C(=O)CC2(O)C(=O)N(Cc3ccccc3)c3ccccc32)c(C)c1 (centres undefined),-27%,-25%,18µM*,?,6%,?
Cc1ccc(C)c(N2CCN(C(=O)C3CCN(c4nc(-c5ccc(C(C)C)cc5)no4)CC3)CC2)c1,-22%,-93%,-27%,0.11µM*,i,-20%
O=C(O)c1cccc(-c2noc(-c3ccccc3F)n2)c1,.,4%,.,7.9µM*!,9%,.
CC1(c2ccc(Cl)cc2)CC(C)(C)N(C(=O)c2ccccc2)c2ccccc21 (centres undefined),?,-40%,-1%,25µM*,i,-29%
O=C1C2=C(Nc3ccccc3SC2c2ccccc2C(F)(F)F)c2ccccc21 (centres undefined),13µM*,-43%,?,?,i,?
CCNc1ccc(-c2nc(-c3ccco3)no2)cc1[N+](=O)[O-],?,0.35µM*,-16%,63%,-9%,25%
CCc1ccc(NC(=O)CSC2=Nc3ccccc3C3=NC(CCC(=O)NCc4ccccc4)C(=O)N23)cc1 (centres undefined),-24%,-6%,-8%,?,8%,7%
COC(=O)c1ccc(NC(=O)CSc2nnc3c4ccccc4n(C(C)C)c3n2)cc1,-24%,0%,-1%,9%,i,6%
Cc1ccc(O)c(NC(=O)c2ccc(Br)c(S(=O)(=O)N3CCCCC3)c2)c1,?,-42%,21%,20µM*,-5%,14%
CCN(Cc1ccccc1)C(=O)Cn1c(=O)n(-c2cccc(C)c2)c(=O)c2c1c1cc(OC)ccc1n2C,?,-17%,7%,-12%,-2%,17%
O=C(NCCC1=CCCCC1)c1ccc2c(c1)N(Cc1ccc(Cl)cc1)C(=O)c1ccccc1S2=O (centres undefined),?,-30%,-9%,-18%,10%,0%
CCNC(=O)Nc1ccc2ncc(Nc3ccc(C)cc3)nc2n1,.,-1%,.,12%,-4%,.
CC(C)c1ccc(-c2nc(C(N)=O)c3c(n2)n(-c2ccc4c(c2)OCO4)c(=O)n3C)cc1,?,-4%,-10%,-7%,22%,17%
CN(C[C@@H]1COCCO1)S(=O)(=O)Nc1ccc2ccc3ncc(-c4cnn(C)c4)cc3c(=O)c2c1,.,-1%,.,15%,27%,.
SMILES,PMP22 txn prim,HTT-AS promoter,pS6 MEF inh,HTT prom inh,SKOV3 invasion,S16 viability
O=C(NC1CCCCC1)/C(=C/c1ccc(Cl)cc1)NC(=O)c1ccccc1,?,-10%,15µM*,10%,-14%,?
CN1CCN(Cc2ccc(NC(=O)Nc3ccc(Oc4cc(NC(=O)C5CC5)ncn4)cc3)cc2C(F)(F)F)CC1,.,-31%,.,?,?,.
CN(CC(=O)N(Cc1ccc(C2CCCCC2)cc1)c1ccc(C(=O)O)c(O)c1)S(=O)(=O)c1c(F)c(F)c(F)c(F)c1F,.,20%,.,32%,23%,.
CCCCN(C)CCCNC(=O)C1CCN(c2nc3ccc(CC)cc3s2)CC1,?,?,18µM*,33%,?,?
CCCCN(CC)CCCNC(=O)C1CCN(c2nc3ccc(CC)cc3s2)CC1,?,11%,7.4µM*,-23%,?,?
S=C(NCc1ccc2c(c1)OCO2)N1CCN(c2ncnc3c2oc2ccccc23)CC1,.,-16%[116 µM],.,?,-9%[92.2 µM],.
Cc1c(Cl)cccc1-c1ccc(C(=O)Nc2ccc3oc(-c4cccnc4)nc3c2)o1,-26%,-18%,13µM*,?,?,-1%
CSc1ccc(CCNc2ncnc3onc(C)c23)cc1,2.2µM*,-79%,1%,1µM*,4%,?
Cc1cc(S(=O)(=O)Nc2ccc3[nH]c(=O)sc3c2)ccc1F,-6%,-28%,0%,?,i,-12%
COc1cc(Nc2nc(SCC(=O)c3ccc(Cl)c(Cl)c3)nc3ccccc23)cc(OC)c1,?,-36%,12µM*,-24%,i,-6%
CC(C)OC(=O)C1=CN(C(=O)c2ccc(F)c(F)c2)CC(C)(C)c2c1[nH]c1ccccc21,.,-4%,.,11%,-21%,.
CC(=O)c1ccc(NC(=O)CSc2nccn2Cc2ccco2)cc1,?,3.2µM*,-1%,36%,i,5%
COc1cc(Cl)c(C)cc1NC(=O)C1CCN(c2nc3ccccc3n3cccc23)CC1,?,-32%,15µM*,?,-2%,-6%
Cc1cc2nc(-c3cccc(NC(=O)COc4ccc(Cl)c(C)c4)c3)oc2cc1C,?,?,2%,41%,-1%,0%
